According to PubChem BioAssay AID488784 (Sanford-Burnham Center for Chemical Genomics, 2010):
The whole screen tested about 1,000 compounds, of which about 700 (70%) were called active. The set was probably picked from earlier hits. Not all results are given here. Unmarked numbers belong to inactive results. Cut-off read from the data, not from the text of the source: active = inhibition above about 50%; inactive = the rest.

Assay: CASP1-PYCARD signaling inhibition in yeast, confirmatory test, counterassay for NLRP3 inhibitor program, one-dose (AID 488784)
Details: yeast expressing Caspase-1-ASC, luminescence counter screen; at 10 µM; active compounds read high

| Compound | inhibition |
| --- | --- |
| Nc1c(-c2cccc(Cl)c2)cnn1-c1cccc([N+](=O)[O-])c1 | 53% (active) |
| Cc1ccc(-c2nn(C(C)(C)C)c3ncnc(N)c23)cc1 | 96.3% (active) |
| CC(C)Sc1ncnc2c1cnn2-c1ccccc1 | 40.6% |
| Cc1cc(C)c(/C=C2\C(=O)Nc3ccccc32)[nH]1 | 40.2% |
| CCc1cc(C(=O)Nc2nnc(C3CC3)s2)sc1C | 55.5% (active) |
| COc1ccccc1C(=O)Nc1ccc(NC(=O)c2ccco2)c(C)c1 | 47.5% |
| Cc1ccc(CSc2nsc(C)c2C#N)cc1 | 60% (active) |
| Cc1ccc2cccc(S(=O)(=O)N3CCN(c4ccccc4F)CC3)c2n1 | 52.6% (active) |
| CC(=NCc1ccc2c(c1)OCO2)C1=C(O)c2ccccc2C1=O | 60.2% (active) |
| Cc1ccc(OCc2nc3ccccc3n2C)cc1 | 76.5% (active) |
| Oc1c(Cl)cc(Cl)c(Cl)c1Cc1c(O)c(Cl)cc(Cl)c1Cl | 99.3% (active) |
| CN(C)c1ccnc2sc(C(=O)c3ccccc3)c(N)c12 | 70.2% (active) |
| Cn1c(=NC(=O)c2ccco2)sc2cccc(F)c21 | 25% |
| Cc1ccnc(Nc2nc3ccccc3s2)n1 | 21.8% |
| Oc1ccc(Br)cc1/C=N/Nc1ccccn1 | 37.1% |
| Cc1c(C(=O)N2CCCc3ccccc32)oc2ccccc12 | 49.6% |
| CCOC(=O)c1c(C)[nH]c(C(=O)COc2ccc3c(c2)OCO3)c1C | 66.8% (active) |
| C[C@@H]1C[C@@H]2O[C@H]2/C=C\C=C\C(=O)Cc2c(Cl)c(O)cc(O)c2C(=O)O1 | 48.6% |
| O=C(NCc1ccc2c(c1)OCO2)c1c(O)nc2sccn2c1=O | 36.7% |
| COc1cc(N2C(=O)CSC2=S)cc(OC)c1OC | 45.7% |
| Cc1cccc(NC(=S)NC(=O)c2ccc(Br)o2)c1 | 76.2% (active) |
| O=C(CSc1ccc(-c2ccc(-n3cccn3)cc2)nn1)Nc1ccc([N+](=O)[O-])cc1 | 11.2% |
| CC(=O)[C@@]12O[C@@H]1C[C@H]1[C@@H]3CC[C@H]4C[C@@H](O)CC[C@]4(C)[C@H]3CC[C@@]12C | 53% (active) |
| CC1(C)CCSC(/C=C/c2ccccc2)=N1 | 91.5% (active) |
| Cc1ccc(OCc2nc(C#N)c(N3CCCC3)o2)cc1 | 71.8% (active) |
| CCCNc1ncnc2sc(C)c(C)c12 | 50.8% (active) |

| Compound | inhibition |
| --- | --- |
| O=[N+]([O-])/C=C/c1ccc2c(ccn2Cc2ccccc2)c1 | 99.7% (active) |
| Cn1c(=O)c(C(=O)Nc2ncccn2)c(O)c2ccccc21 | 49.2% |
| Cc1cc(C(=O)COc2ccc(Br)cc2F)c(C)n1C1CC1 | 60.1% (active) |
| O=C(CSc1ncnc2c1oc1ccccc12)NC1CCCC1 | 39.4% |
| O=C(COc1ccccc1F)Nc1nc(-c2ccccn2)cs1 | 65% (active) |
| O=[N+]([O-])c1c(NCCO)cc(Sc2nc3ccccc3s2)c2nonc12 | 65.5% (active) |
| CCN(CC)c1ccc(/C=N/Nc2nc(C)cc(C)n2)c(O)c1 | 55% (active) |
| O=C(Nc1ccccc1Cl)/C(Cl)=C(\Cl)S(=O)c1ccccc1 (stereo unspecified) | 98.8% (active) |
| O=[N+]([O-])c1cccc(/C=N/Nc2ncc(Br)cn2)c1 | 62.5% (active) |
| Fc1ccccc1-c1cc2cc3c(cc2cn1)OCO3 | 51% (active) |
| O=C(Nc1ccc2oc(-c3ccccc3F)nc2c1)c1ccco1 | 72.2% (active) |
| CCSc1nc2sc3c(c2c(=O)n1-c1ccc(C)cc1)CCN(C)C3 | 33.2% |
| O=C(CC(O)(C(F)(F)F)C(F)(F)F)Nc1ccc(Cl)c(Cl)c1 | 99.2% (active) |
| CCCN(CC1CC1)C(=S)NC(=O)c1ccccc1Br | 53.1% (active) |
| O=C(Nc1ccc(Oc2ccccc2)cc1)c1ccco1 | 45.2% |
| N#Cc1nc(Cc2ccccc2)oc1NCCc1ccccc1 | 56.8% (active) |
| Cc1ccc(O)c(NC(=O)c2cc(-c3ccco3)on2)c1 | 61.9% (active) |
| CN=C1C=C/C(=N/N=c2\ccn(O)cc2C)C=C1C | 53.3% (active) |
| CCc1noc(C)c1C(=O)Nc1nc2ccc(OC)cc2s1 | 76.8% (active) |
| Cc1cc(C)nc(NC(=O)Nc2ccccc2C(F)(F)F)n1 | 55.5% (active) |
| CC(C)C(=O)N1CCN(CCN=CC2=C(O)CC(c3ccco3)CC2=O)CC1 (stereo unspecified) | 55.2% (active) |
| CC(C)n1c(COc2ccccc2)nc2ccccc21 | 59.4% (active) |
| O=C(Oc1c(-c2ccco2)oc2ccccc2c1=O)c1cccnc1 | 58.5% (active) |
| COc1ccccc1OCc1nc2ccccc2s1 | 48.7% |
| O=C1CSC(=S)N1c1ccc(O)cc1 | 79.7% (active) |
